Assay outcomes: PubChem, The Scripps Research Institute Molecular Screening Center
PAFAH2 inh: inhibitors of human PAFAH2 | recombinant PAFAH2, FP-rhodamine activity probe, fluorescence polarization | inhibition, % at 3.39 µM | 340,000 compounds, 0.99% hits | AID 492956;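 active means inhibition above the mean over all tested compounds plus 3 SD, cut at about 30% in these data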;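 further: inhibitors block probe labeling of enzyme so polarization drops; 0% = enzyme with DMSO and 100% = wells lacking PAFAH2 protein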
PAFAH1B3 inh: PAFAH1B3 (human) inhibition | Q15102 | inhibition, % at 3.39 µM | recombinant PAFAH1B3, FP-rhodamine probe, fluorescence polarization | AID 492972 | 340,000 compounds, 0.28% hits;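 active means inhibition above the screen-wide average of all tested compounds plus 3 SD, cut at about 25% in these data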;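 further: 0% = enzyme with DMSO only and 100% = wells lacking PAFAH1B3 protein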
PAFAH1B2 inh: blocks human PAF acetylhydrolase 1b catalytic subunit 2; P68402; recombinant PAFAH1B2, FP-rhodamine activity probe, fluorescence polarization; inhibition, % at 3.39 µM; 340,000 compounds, 1.2% hits; AID 492953;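 active means inhibition above the mean of all tested compounds plus 3 SD, cut at about 24% in these data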;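 further: 0% = enzyme with DMSO and 100% = wells lacking PAFAH1B2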
Target sequence (P68402 whole entry, looked up): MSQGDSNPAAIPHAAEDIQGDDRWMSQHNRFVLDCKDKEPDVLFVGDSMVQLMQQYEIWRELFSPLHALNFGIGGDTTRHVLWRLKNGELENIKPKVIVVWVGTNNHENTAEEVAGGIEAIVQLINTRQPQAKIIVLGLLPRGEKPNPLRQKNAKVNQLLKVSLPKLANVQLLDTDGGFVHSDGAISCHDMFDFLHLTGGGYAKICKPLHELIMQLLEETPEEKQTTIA
pPAFAH inh: pPAFAH (human) enzyme inhibition; AID 463082; 330,000 compounds, 1.5% hits; Q13093; inhibition, % at 3.39 µM; recombinant pPAFAH, FP-rhodamine probe fluorescence polarization;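 active means inhibition above the mean inhibition across the screen plus 3 SD, cut at about 25% in these data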;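 further: inhibitors block binding of the rhodamine activity-based probe so polarization drops; 0% = enzyme with DMSO and 100% = wells lacking pPAFAH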
LYPLA1 inh: LYPLA1 (human) inhibition in PME1 counter-screen | O75608 | recombinant LYPLA1, FP-Rh probe fluorescence polarization | inhibition, % at 5.9 µM | 320,000 compounds, 0.16% hits | AID 2174;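 active means inhibition above the mean of all tested compounds plus 3 SD, set per campaign, cut at about 14% in these data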;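 further: inhibitors block serine hydrolase probe labeling of LYPLA1 so polarization falls; 0% = enzyme with DMSO and 100% = wells lacking LYPLA1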
Target sequence (O75608 whole entry, looked up): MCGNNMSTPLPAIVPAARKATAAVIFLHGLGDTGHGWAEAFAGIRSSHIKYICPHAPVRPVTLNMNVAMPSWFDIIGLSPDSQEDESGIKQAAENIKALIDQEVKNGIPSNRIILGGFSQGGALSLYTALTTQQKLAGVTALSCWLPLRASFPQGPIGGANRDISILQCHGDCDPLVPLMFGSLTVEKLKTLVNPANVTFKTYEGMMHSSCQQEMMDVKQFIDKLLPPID
LYPLA2 counter: counter-screen for PME1 inhibitors: inhibitors of human LYPLA2; AID 2177; recombinant LYPLA2, FP-Rh probe fluorescence polarization; 320,000 compounds, 0.38% hits; inhibition, % at 5.9 µM;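 active means inhibition above the screen-wide mean plus 3 SD, limit set per campaign, cut at about 26% in these data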;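 further: 0% = LYPLA2 with DMSO and 100% = wells lacking LYPLA2 enzyme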
Starred values were filed as active, the others as inactive; . = not tested or not shown. Shown are actives, neighbours in structure and some others; about 2.9% of the full set was active somewhere.

SMILES | PAFAH2 inh | PAFAH1B3 inh | PAFAH1B2 inh | pPAFAH inh | LYPLA1 inh | LYPLA2 counter
N#CC(C(=O)CCN1C(=O)C2CC=CCC2C1=O)c1nc2ccccc2[nH]1 (stereo unspecified) | 4 | 11 | 1 | 5 | -1 | 2
O=C(CN(Cc1ccco1)Cc1cccs1)N1CCN(S(=O)(=O)c2cccc(F)c2)CC1 | 0 | 4 | 26* | 3 | -5 | 0
CN(C)S(=O)(=O)c1cccc(C(=O)OCC(=O)c2c(N)n(C)c(=O)n(C)c2=O)c1 | 3 | 4 | 4 | -2 | -2 | 1
N#Cc1cc2c(nc1SCC(N)=O)CCCCC2 | -4 | 6 | 2 | 4 | 1 | 14
COc1ccc(Br)c(C(=O)OCC(=O)N2CCc3ccccc32)c1 | 18 | -5 | 2 | 2 | . | .
O=C(O/N=C\c1ccc(N2CCOCC2)c([N+](=O)[O-])c1)c1ccc(F)cc1 | 1 | 4 | 6 | 4 | 5 | 11
CC(C)c1ccc(/C=N/n2c(COc3ccccc3)n[nH]c2=S)cc1 | 35* | 24 | 29* | 10 | 4 | 1
CC(C)(C)OC(=O)NCCCCCNC(=O)c1nc[nH]c1C(=O)N1CCN(c2ccccc2)CC1 | 5 | -4 | 0 | 0 | . | .
O=C(CSCc1ccc(Cl)cc1)NN=C1CCCCCC1 | 5 | 2 | 13 | 2 | -5 | -3
O=C(COC(=O)c1ccc(O)cc1O)NC1CCS(=O)(=O)C1 (stereo unspecified) | 9 | 0 | 0 | 1 | 0 | -2
COc1ccc2ccc3c(c2c1)N=C[C@]1(O3)N(C)c2ccccc2C1(C)C | 5 | 2 | -2 | 33* | -6 | -9
N/C(=N\OC(=O)CCCN1C(=O)c2ccccc2C1=O)c1ccc(Br)cc1 | 3 | 10 | 16 | 4 | 0 | 4
N#Cc1c(CSCC(=O)O)cc(=O)n2c1[nH]c1ccccc12 | 3 | 7 | 2 | 27* | 2 | 4
Nc1ccc(O)cc1 | . | . | . | 38* | 7 | 9
CCc1ccc(S(=O)(=O)NCc2csc(-c3ccccc3)n2)s1 | 2 | 1 | 12 | 8 | -1 | -5
CCC(C)NS(=O)(=O)c1ccc(S(=O)(=O)N(CC(=O)Nc2ccccc2)CC2CCCO2)cc1 (stereo unspecified) | -2 | -5 | -3 | 31* | -4 | 8
COc1ccc(CNC(=O)CCSCc2cccc(F)c2)cc1 | 5 | 7 | 8 | 27* | 2 | 2
O=C(N=Nc1c(O)[nH]c2ccc([N+](=O)[O-])cc12)c1ccccc1Cl | 12 | 4 | 6 | 2 | 2 | -4
CCCCC1=CC2=CC(=O)C(C)(OC(=O)CCC(=O)OC)C(=O)C2=CO1 (stereo unspecified) | . | . | . | 39* | 2 | 1
Cc1cc(C)cc(N(CC(=O)NCCSCc2ccccc2)S(C)(=O)=O)c1 | 8 | -2 | 6 | 31* | 4 | 6
O=S(=O)(c1ccc(Cl)cc1)N1CCCC(C(F)(F)F)C1 (stereo unspecified) | 7 | 5 | 30* | 6 | 6 | 6
Cc1ccc(OCCNS(=O)(=O)c2ccc(Cl)cc2)cc1 | 9 | 5 | 24* | 3 | -1 | 7
Cc1ccccc1NS(=O)(=O)c1ccc(C(=O)NCC(c2ccco2)N2CCCCC2)cc1 (stereo unspecified) | -1 | -1 | 6 | 34* | -1 | 4
CC(C)(C)c1[nH]nc2c1C(Cc1ccccc1)C(C#N)=C(N)O2 (stereo unspecified) | 1 | 4 | 40* | -1 | -1 | -3
O=C(NCc1ccc(Cl)cc1)Nc1ccc(F)cc1 | 6 | 2 | 7 | . | . | .
SMILES | PAFAH2 inh | PAFAH1B3 inh | PAFAH1B2 inh | pPAFAH inh | LYPLA1 inh | LYPLA2 counter
CC(=O)Oc1ccc2c(=O)oc(-c3ccccc3C)nc2c1 | 25 | 12 | -1 | -1 | -1 | -1
COc1ccccc1-n1cnnc1SCC(=O)Nc1cccc(S(N)(=O)=O)c1 | -9 | -2 | -3 | 0 | -6 | -1
N=c1c[n+](-c2ccc(Cl)cc2)[n-]o1 | 9 | -1 | 31* | 9 | 2 | 6
CC12CCC(=O)N1C(C(=O)NNC(=O)c1ccc(Cl)cc1)CS2 (stereo unspecified) | -7 | 8 | 4 | -6 | -4 | -6
O=C(CSCc1ccc(Cl)c(Cl)c1)Nc1c[nH]c(=O)[nH]c1=O | 16 | 3 | 5 | 4 | 1 | 2
O=C(CCC1CCCN(C(=O)c2cccc(F)c2)C1)N1CCN(c2ccccn2)CC1 (stereo unspecified) | -6 | 8 | 2 | 25* | 3 | 10
